Assay results taken from ChEMBL document CHEMBL1961873, “Compounds: GSK PKIS; Assays: Nanosyn kinase panel” (2012).

How the values were obtained:
[1] = target: Casein kinase I isoform gamma-2 (Homo sapiens) (UniProt P78368); conditions: at 1 µM
[2] = target: Casein kinase I isoform gamma-3 (Homo sapiens) (UniProt Q9Y6M4); conditions: at 0.1 µM
[3] = target: Casein kinase I isoform gamma-3 (Homo sapiens) (UniProt Q9Y6M4); conditions: at 1 µM
[4] = target: Cyclin-dependent kinase 1 (Homo sapiens) (UniProt P06493); conditions: at 0.1 µM
[5] = target: Cyclin-dependent kinase 1 (Homo sapiens) (UniProt P06493); conditions: at 1 µM
[6] = target: Cyclin-dependent kinase 2 (Homo sapiens) (UniProt P24941); conditions: at 0.1 µM
[7] = target: Cyclin-dependent kinase 2 (Homo sapiens) (UniProt P24941); conditions: at 1 µM
[8] = target: Cyclin-dependent kinase 2 (Homo sapiens) (UniProt P24941); conditions: at 0.1 µM; remark: listed apart in the source
[9] = target: Cyclin-dependent kinase 2 (Homo sapiens) (UniProt P24941); conditions: at 1 µM; remark: listed apart in the source
[10] = target: T1, CDK3/Cyclin E (Homo sapiens) (UniProt P24864+Q00526); conditions: at 0.1 µM
[11] = target: T1, CDK3/Cyclin E (Homo sapiens); conditions: at 1 µM
[12] = target: Cyclin-dependent kinase 4 (Homo sapiens) (UniProt P11802); conditions: at 0.1 µM
[13] = target: Cyclin-dependent kinase 4 (Homo sapiens) (UniProt P11802); conditions: at 1 µM
[14] = target: Cyclin-dependent kinase 5 (Homo sapiens) (UniProt Q00535); conditions: at 0.1 µM
[15] = target: Cyclin-dependent kinase 5 (Homo sapiens) (UniProt Q00535); conditions: at 1 µM
[16] = target: Cyclin-dependent kinase 6 (Homo sapiens) (UniProt Q00534); conditions: at 0.1 µM
[17] = target: Cyclin-dependent kinase 6 (Homo sapiens) (UniProt Q00534); conditions: at 1 µM
[18] = target: Dual specificity protein kinase CLK2 (Homo sapiens) (UniProt P49760); conditions: at 0.1 µM
[19] = target: Dual specificity protein kinase CLK2 (Homo sapiens) (UniProt P49760); conditions: at 1 µM
[20] = target: Dual specificity protein kinase CLK3 (Homo sapiens) (UniProt P49761); conditions: at 0.1 µM
Dual specificity protein kinase CLK3 (Homo sapiens), sequence (P49761 whole entry, looked up): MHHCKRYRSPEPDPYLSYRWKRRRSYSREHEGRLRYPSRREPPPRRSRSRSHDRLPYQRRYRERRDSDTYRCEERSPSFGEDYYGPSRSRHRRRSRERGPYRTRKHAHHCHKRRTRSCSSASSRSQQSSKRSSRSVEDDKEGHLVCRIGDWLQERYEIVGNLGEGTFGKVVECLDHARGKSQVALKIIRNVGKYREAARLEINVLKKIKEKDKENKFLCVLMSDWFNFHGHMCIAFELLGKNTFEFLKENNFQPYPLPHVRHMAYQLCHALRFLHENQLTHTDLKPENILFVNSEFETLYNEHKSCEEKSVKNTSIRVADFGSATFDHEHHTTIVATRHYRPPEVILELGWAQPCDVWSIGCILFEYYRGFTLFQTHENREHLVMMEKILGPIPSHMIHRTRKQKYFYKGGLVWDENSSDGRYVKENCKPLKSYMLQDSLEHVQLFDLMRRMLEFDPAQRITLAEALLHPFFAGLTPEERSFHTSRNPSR

Dual specificity protein kinase CLK2 (Homo sapiens), sequence (P49760 whole entry, looked up): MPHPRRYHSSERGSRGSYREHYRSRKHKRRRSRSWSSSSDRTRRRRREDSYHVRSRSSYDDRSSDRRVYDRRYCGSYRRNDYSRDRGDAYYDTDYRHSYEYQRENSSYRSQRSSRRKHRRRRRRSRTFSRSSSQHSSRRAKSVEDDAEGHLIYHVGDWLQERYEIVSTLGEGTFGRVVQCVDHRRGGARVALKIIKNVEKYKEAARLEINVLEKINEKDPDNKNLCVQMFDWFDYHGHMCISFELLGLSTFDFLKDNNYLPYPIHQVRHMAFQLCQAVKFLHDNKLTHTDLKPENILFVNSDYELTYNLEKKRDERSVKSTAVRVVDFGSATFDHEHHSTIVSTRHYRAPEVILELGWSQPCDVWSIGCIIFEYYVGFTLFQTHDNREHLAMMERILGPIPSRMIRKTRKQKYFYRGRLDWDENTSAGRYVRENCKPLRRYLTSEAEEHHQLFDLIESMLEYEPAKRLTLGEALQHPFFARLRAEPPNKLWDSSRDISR
T1 sequence (P24864 whole entry, looked up): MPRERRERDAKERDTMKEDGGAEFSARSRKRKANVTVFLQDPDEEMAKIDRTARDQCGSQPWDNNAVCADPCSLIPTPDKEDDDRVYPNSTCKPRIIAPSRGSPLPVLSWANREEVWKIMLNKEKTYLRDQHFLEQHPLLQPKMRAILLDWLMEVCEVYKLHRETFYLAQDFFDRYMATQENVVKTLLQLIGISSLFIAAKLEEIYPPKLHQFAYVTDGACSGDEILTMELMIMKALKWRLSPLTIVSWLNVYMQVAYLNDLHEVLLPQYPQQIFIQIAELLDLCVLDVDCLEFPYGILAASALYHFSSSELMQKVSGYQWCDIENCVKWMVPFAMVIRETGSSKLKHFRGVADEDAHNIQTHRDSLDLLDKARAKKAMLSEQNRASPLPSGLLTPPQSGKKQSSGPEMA
T1 sequence (Q00526 whole entry, looked up): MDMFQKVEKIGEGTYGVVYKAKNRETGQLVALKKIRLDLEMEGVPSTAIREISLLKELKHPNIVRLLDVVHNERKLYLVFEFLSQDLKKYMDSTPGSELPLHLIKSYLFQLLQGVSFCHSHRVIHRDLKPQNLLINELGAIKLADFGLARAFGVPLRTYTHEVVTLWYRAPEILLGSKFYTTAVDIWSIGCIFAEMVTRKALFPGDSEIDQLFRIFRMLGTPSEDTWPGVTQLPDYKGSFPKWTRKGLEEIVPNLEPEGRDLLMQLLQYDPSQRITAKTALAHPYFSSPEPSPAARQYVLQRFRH
Cyclin-dependent kinase 5 (Homo sapiens), sequence (Q00535 whole entry, looked up): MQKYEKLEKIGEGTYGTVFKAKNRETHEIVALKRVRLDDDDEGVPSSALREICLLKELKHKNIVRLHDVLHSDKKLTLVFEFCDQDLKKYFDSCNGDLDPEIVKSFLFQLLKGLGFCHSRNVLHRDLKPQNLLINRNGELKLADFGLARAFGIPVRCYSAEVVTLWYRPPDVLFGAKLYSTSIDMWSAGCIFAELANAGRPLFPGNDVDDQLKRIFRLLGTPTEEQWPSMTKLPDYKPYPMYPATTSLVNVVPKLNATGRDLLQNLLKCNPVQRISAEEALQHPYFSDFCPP
Cyclin-dependent kinase 1 (Homo sapiens), sequence (P06493 whole entry, looked up): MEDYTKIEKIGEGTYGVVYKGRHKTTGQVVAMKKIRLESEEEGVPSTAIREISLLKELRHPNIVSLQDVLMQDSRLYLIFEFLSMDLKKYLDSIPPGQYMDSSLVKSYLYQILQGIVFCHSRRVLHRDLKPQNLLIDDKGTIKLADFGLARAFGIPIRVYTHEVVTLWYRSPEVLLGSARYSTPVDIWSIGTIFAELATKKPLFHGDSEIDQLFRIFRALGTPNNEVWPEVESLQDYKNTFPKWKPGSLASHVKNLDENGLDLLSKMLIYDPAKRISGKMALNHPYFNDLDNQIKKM
Cyclin-dependent kinase 4 (Homo sapiens), sequence (P11802 whole entry): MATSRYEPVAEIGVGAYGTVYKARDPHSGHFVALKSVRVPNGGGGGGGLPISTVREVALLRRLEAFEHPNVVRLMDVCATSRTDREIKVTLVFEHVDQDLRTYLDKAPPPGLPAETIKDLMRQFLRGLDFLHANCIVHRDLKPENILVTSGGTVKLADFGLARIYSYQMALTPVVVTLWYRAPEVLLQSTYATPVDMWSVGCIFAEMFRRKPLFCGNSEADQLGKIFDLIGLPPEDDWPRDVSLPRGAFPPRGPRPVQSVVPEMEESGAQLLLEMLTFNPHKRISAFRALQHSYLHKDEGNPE
Casein kinase I isoform gamma-2 (Homo sapiens), sequence (P78368 whole entry, looked up, canonical isoform): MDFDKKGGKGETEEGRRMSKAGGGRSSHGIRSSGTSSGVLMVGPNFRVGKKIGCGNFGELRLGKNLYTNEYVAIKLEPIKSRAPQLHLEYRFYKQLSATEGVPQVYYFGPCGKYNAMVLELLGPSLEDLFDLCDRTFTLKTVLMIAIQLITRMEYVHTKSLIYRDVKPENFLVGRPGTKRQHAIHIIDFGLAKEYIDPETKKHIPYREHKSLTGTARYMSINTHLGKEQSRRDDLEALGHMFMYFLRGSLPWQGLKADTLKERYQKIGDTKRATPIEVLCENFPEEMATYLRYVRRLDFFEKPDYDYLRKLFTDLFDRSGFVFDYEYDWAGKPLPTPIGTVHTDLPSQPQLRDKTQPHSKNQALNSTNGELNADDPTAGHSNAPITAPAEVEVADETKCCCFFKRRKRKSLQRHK
Cyclin-dependent kinase 6 (Homo sapiens), sequence (Q00534 whole entry): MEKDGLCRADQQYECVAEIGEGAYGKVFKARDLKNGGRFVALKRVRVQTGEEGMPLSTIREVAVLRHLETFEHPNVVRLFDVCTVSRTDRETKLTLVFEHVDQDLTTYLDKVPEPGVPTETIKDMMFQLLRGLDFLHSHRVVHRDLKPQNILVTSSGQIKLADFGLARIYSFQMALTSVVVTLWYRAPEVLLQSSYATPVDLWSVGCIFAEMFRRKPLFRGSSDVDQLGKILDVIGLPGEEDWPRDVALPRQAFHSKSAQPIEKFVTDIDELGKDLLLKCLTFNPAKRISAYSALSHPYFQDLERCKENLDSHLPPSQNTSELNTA
Casein kinase I isoform gamma-3 (Homo sapiens), sequence (Q9Y6M4 whole entry, looked up, canonical isoform): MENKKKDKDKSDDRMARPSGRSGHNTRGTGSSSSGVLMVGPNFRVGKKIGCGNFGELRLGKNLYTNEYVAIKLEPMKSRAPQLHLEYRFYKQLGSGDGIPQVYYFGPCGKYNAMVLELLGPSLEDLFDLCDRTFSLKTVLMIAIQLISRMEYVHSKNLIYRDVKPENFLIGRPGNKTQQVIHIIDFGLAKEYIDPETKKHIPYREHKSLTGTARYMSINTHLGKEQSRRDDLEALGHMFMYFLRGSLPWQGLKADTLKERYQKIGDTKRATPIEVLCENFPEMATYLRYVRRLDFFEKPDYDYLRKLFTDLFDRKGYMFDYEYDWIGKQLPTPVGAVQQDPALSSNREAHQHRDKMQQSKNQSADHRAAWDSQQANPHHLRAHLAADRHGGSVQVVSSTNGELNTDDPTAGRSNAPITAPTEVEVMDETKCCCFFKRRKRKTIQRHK

| Compound | inhibition [1] [%] | inhibition [2] [%] | inhibition [3] [%] | inhibition [4] [%] | inhibition [5] [%] | inhibition [6] [%] | inhibition [7] [%] | inhibition [8] [%] | inhibition [9] [%] | inhibition [10] [%] | inhibition [11] [%] | inhibition [12] [%] | inhibition [13] [%] | inhibition [14] [%] | inhibition [15] [%] | inhibition [16] [%] | inhibition [17] [%] | inhibition [18] [%] | inhibition [19] [%] | inhibition [20] [%] |
| --- | --- | --- | --- | --- | --- | --- | --- | --- | --- | --- | --- | --- | --- | --- | --- | --- | --- | --- | --- | --- |
| Cc1ccc2c(c1)/C(=N/Nc1ccc(S(N)(=O)=O)cc1)C(=O)N2 | 0.86 | 1.81 | -0.55 | 3.51 | 23.4 | 27 | 69.6 | 35 | 74.2 | 14.9 | 57.3 | 1.36 | 16.9 | 9.16 | 45.2 | -2.12 | 36.9 | 1.98 | 3.06 | -1.33 |
| CN(C)C(=O)O[C@H]1CN[C@H](C#Cc2cc3ncnc(Nc4ccc(OCc5cccc(F)c5)c(Cl)c4)c3s2)C1 | 1.66 | 1.79 | 0.71 | 0.08 | -0.52 | 1.13 | 1.7 | 3.08 | 3.18 | 0.39 | -2.05 | 1.82 | 1.04 | 0.51 | 0.96 | 2.1 | 4.47 | -0.97 | 0.42 | 1.51 |
| CN1CCN(C(=O)c2ccc(NC(=O)Nc3ccc(N(C)c4ccnc(Nc5ccc(CS(C)(=O)=O)cc5)n4)cc3)cc2)CC1 | 1.64 | 1.17 | 1.29 | 2.37 | 5.28 | 4.51 | 10.8 | 0.96 | 5.93 | -1.55 | 2.12 | 2.05 | 5.68 | 1.54 | 8.48 | -6.28 | 3.8 | 0.17 | 3.57 | 0.18 |
| c1ccc(Cc2nc3ccc(Nc4ncnc5ccccc45)cc3[nH]2)cc1 | 8.66 | 3.41 | 5.53 | 3.12 | 4.29 | 2.89 | 7.78 | 6.18 | 8.1 | 4.46 | 1.71 | 4.29 | 5.27 | 3.52 | 5.74 | 6.78 | 8.79 | 1.26 | 2 | 2.76 |
| COC(=O)c1cncc(/C=C/c2c(C)cc(O)cc2C)c1 | 3.31 | 2.67 | 3.39 | 0.78 | 3.13 | 2.61 | 4.42 | 3.33 | 5.75 | 1.45 | -1.29 | 2.45 | 3.9 | 1.02 | 3.28 | 4.33 | 4.14 | -0.85 | 2.84 | 2.11 |
| N#Cc1c(NC(=O)c2ccccc2F)sc2c1CCCC2 | -1.07 | -2.12 | -0.42 | 1.03 | 1.65 | -0.45 | 0.88 | -2.16 | -0.2 | -1.77 | -1.38 | -0.94 | 1.2 | 0.27 | 1.58 | -4.39 | -2.09 | -1.95 | -0.15 | -0.38 |
| COc1ccc(-c2nn3ncccc3c2-c2ccnc(Nc3cccc(C(F)(F)F)c3)n2)cc1 | 2.2 | 2.44 | 1.71 | 0.53 | 1.61 | 0.03 | 1.83 | 2.35 | 4.1 | 0.68 | -2.93 | 1.42 | 3.64 | 0.07 | 1.77 | -1.93 | -0.66 | 0.06 | -1.44 | -0.4 |
| O=C1Nc2ccccc2/C1=C/Nc1ccc2[nH]c(=O)[nH]c2c1 | 7.61 | 3.84 | 7.65 | 1.63 | 8.12 | 2.91 | 7.88 | 3.74 | 12.8 | 5.68 | 8.57 | 3.34 | 11.3 | 3.13 | 24.1 | 18.1 | 59 | 6.03 | 30.4 | 1.23 |
| COc1cccc(-n2nc(C)c3c(N/N=C(\C)c4ccncc4)ncnc32)c1 | 0.28 | -0.15 | -0.59 | 0.65 | 2.77 | 1.78 | 7.56 | 1.09 | 2.33 | -0.92 | -0.83 | 0.53 | 2.41 | 0.97 | 5.69 | -2.27 | 0.77 | -2.05 | 0.8 | -1.02 |
| C[C@@H](Oc1cc(-n2cnc3ccc(OC[C@@H](O)CO)cc32)sc1C(N)=O)c1ccccc1Cl | -0.43 | -1.73 | 1.34 | 0.5 | 3.21 | 1.64 | 2.63 | -2.32 | 3.99 | 1.36 | 1.56 | -0.86 | 0.89 | 0.29 | 1.88 | -1.79 | -0.4 | 1.72 | 7.52 | 0.13 |
| NS(=O)(=O)c1ccc(NC=C2C(=O)Nc3ccc4ncsc4c32)cc1 | 19.5 | 6.11 | 26.3 | 40.7 | 69.5 | 89.1 | 109 | 74.3 | 76.7 | 69.4 | 97.8 | 46.4 | 71.3 | 68.2 | 74.7 | 52.8 | 77.7 | 28.3 | 80 | 3.57 |
| CC(C)c1ccc(Nc2nccc(-c3cnn4ncccc34)n2)cc1 | 24.9 | 1.13 | 13.6 | 21.5 | 64 | 19.8 | 78.7 | 22.8 | 64.5 | 1.82 | 39 | 9.51 | 39.5 | 12.7 | 51.4 | 3.4 | 19.4 | 14 | 65.3 | 3.13 |
| COc1cc(Nc2nccc(-c3cnn4ncccc34)n2)cc(OC)c1 | 39.3 | 3.02 | 34.9 | 69.1 | 91.3 | 54.5 | 110 | 63.6 | 90 | 34.6 | 74.3 | 44.9 | 78.5 | 63 | 90.1 | 24.9 | 76.1 | 99.2 | 99.9 | 36.5 |
| CN(C)C(=O)O[C@@H]1CN[C@@H](C#Cc2cc3ncnc(Nc4ccc(OCc5cccc(F)c5)c(Cl)c4)c3s2)C1 | 5.93 | 0.73 | 5.49 | 0.38 | 0.19 | 0.82 | 7.43 | 0.72 | 1.06 | 3.66 | -1.66 | 2.09 | 1.46 | 0.54 | 1.24 | -6.37 | 0.91 | 0.95 | -0.08 | -0.16 |
